Several values for one entry are separate records, joined by “and”; a condition that tells them apart may be missing. Equal entries are not always repeated. The campaign covered roughly 5,500 compounds. About 2,000 (36%) were called active. Another 18% or so got no clear call; they are omitted. No stated cut-off is given here; in the data, active means normalized growth mostly below about 0.91 (no sharp cut-off); inconclusive means no clear call, values can overlap the other calls; inactive means mostly above about 0.92. The list shows a part of the results.
Experiment: chemical genetic growth profiling, strain panel (AID 1159580);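 further: tested at 20 µM; growth read once vehicle control cultures reached saturation at 30 °C; 1 = growth at the plate median or of vehicle wells; lower values mean less growth of the strain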
Conditions: S. cerevisiae deletion strains, growth OD

Measured: normalized growth

CCC1(c2ccccc2)C(=O)NCNC1=O
inactive: locus YAL013W, strain DEP1, active compounds read low 1.01 | locus YAL021C, strain ccr4, active compounds read low 1 | locus YAL026C, strain drs2, active compounds read low 0.991 | locus YAL030W, strain snc1, active compounds read low 1.01 | locus YAL040C, strain CLN3, active compounds read low 0.982 | locus YBL061C, strain skt5, active compounds read low 1.01 | locus YBR009C, strain hhf1, active compounds read low 0.997 | locus YBR021W, strain FUR4, active compounds read low 1 | locus YBR023C, strain chs3, active compounds read low 1.01 | locus YBR171W, strain sec66, active compounds read low 0.991 | locus YBR229C, strain ROT2, active compounds read low 1 | locus YBR231C, strain swc5, active compounds read low 1 | locus YBR279W, strain paf1, active compounds read low 1.02 | locus YCL011C, strain gbp2, active compounds read low 0.978 | locus YCL016C, strain dcc1, active compounds read low 1.01 | locus YCL029C, strain bik1, active compounds read low 0.994 | locus YCL061C, strain MRC1 (second series), active compounds read low 0.993 | locus YCL061C, strain MRC1, active compounds read low 0.988 | locus YCL069W, strain vba3, active compounds read low 0.99 | locus YCR088W, strain abp1, active compounds read low 0.984 | locus YDL005C, strain med2, active compounds read low 1.01 | locus YDL035C, strain GPR1, active compounds read low 1.01 | locus YDL040C, strain nat1, active compounds read low 1.01 | locus YDL074C, strain BRE1, active compounds read low 1.01 | locus YDL101C, strain DUN1, active compounds read low 1.01 | locus YDL134C, strain PPH21, active compounds read low 0.998 | locus YDL185W, strain tfp1, active compounds read low 0.991 | locus YDL192W, strain arf1, active compounds read low 0.999 | locus YDR001C, strain nth1, active compounds read low 0.987 | locus YDR069C, strain doa4, active compounds read low 0.998 | locus YDR101C, strain arx1, active compounds read low 1.01 | locus YDR137W, strain rgp1, active compounds read low 1.02 | locus YDR150W, strain NUM1, active compounds read low 0.992 | locus YDR159W, strain sac3, active compounds read low 0.994 | locus YDR162C, strain NBP2, active compounds read low 1.01 | locus YDR195W, strain ref2 0.992 | locus YDR297W, strain sur2, active compounds read low 1.01 | locus YDR318W, strain mcm21, active compounds read low 1 | locus YDR334W, strain swr1, active compounds read low 1 | locus YDR335W, strain msn5, active compounds read low 1.01 | locus YDR363W, strain ESC2, active compounds read low 0.969 | locus YDR388W, active compounds read low 0.998 | locus YDR392W, strain spt3, active compounds read low 0.958 | locus YDR502C, strain sam2, active compounds read low 1 | locus YEL003W, strain gim4, active compounds read low 0.975 | locus YEL037C, strain rad23, active compounds read low 0.98 | locus YEL061C, strain CIN8 (second series), active compounds read low 0.982 | locus YEL061C, strain CIN8, active compounds read low 1 | locus YER002W, strain NOP16, active compounds read low 0.988 | locus YER015W, strain faa2, active compounds read low 0.99 | locus YER016W, strain bim1, active compounds read low 1 | locus YER110C, active compounds read low 1 | locus YER111C, strain swi4, active compounds read low 0.99 | locus YER155C, strain BEM2 (second series), active compounds read low 0.951 | locus YER155C, strain BEM2, active compounds read low 0.998 | locus YER167W, strain BCK2, active compounds read low 1 | locus YFR010W, strain ubp6, active compounds read low 1 | locus YGL078C, strain dbp3, active compounds read low 0.992 | locus YGL086W, strain mad1, active compounds read low 1 | locus YGL167C, strain pmr1, active compounds read low 1.01 | locus YGL173C, strain kem1, active compounds read low 1 | locus YGL227W, strain vid30, active compounds read low 0.98 | locus YGL240W, strain doc1, active compounds read low 0.997 | locus YGL248W, strain PDE1, active compounds read low 1 | locus YGL253W, strain hxk2, active compounds read low 1 | locus YGR078C, strain PAC10, active compounds read low 1.01 | locus YGR135W, strain pre9, active compounds read low 0.995 | locus YGR252W, strain gcn5, active compounds read low 0.987 | locus YHR013C, strain ard1, active compounds read low 1.01 | locus YHR027C, strain rpn1, active compounds read low 1.01 | locus YHR030C, strain SLT2, active compounds read low 1 and 1.02 | locus YHR079C, strain IRE1 (second series), active compounds read low 0.995 | locus YHR079C, strain IRE1, active compounds read low 0.993 | locus YHR094C, strain hxt1, active compounds read low 0.995 | locus YHR129C, strain ARP1, active compounds read low 1.01 | locus YHR142W, strain chs7, active compounds read low 1 | locus YHR200W, strain rpn10, active compounds read low 0.995 | locus YIL066C, strain RNR3, active compounds read low 1.01 | locus YIL073C, strain SPO22, active compounds read low 1 | locus YIL125W, strain kgd1, active compounds read low 1 | locus YIR030C, strain dcg1, active compounds read low 0.997 | locus YJL092W, strain hpr5, active compounds read low 0.975 | locus YJL095W, strain BCK1 (second series), active compounds read low 1.01 | locus YJL095W, strain BCK1, active compounds read low 1.01 and 1.02 | locus YJL115W, strain asf1, active compounds read low 0.988 | locus YJL129C, strain trk1, active compounds read low 0.967 | locus YJL134W, strain LCB3, active compounds read low 1.01 | locus YJL154C, strain vps35, active compounds read low 0.976 | locus YJL164C, strain tpk1, active compounds read low 1 | locus YJL166W, strain qcr8, active compounds read low 1.04 | locus YJL168C, strain set2, active compounds read low 0.996 | locus YJL187C, strain SWE1 (second series), active compounds read low 1.01 | locus YJL187C, strain SWE1, active compounds read low 1.02 | locus YJR043C, strain POL32, active compounds read low 1 | locus YJR066W, strain TOR1, active compounds read low 0.967

— PubChem BioAssay AID1159580 (chemical genetic matrix, 2015)
